From ChEMBL document CHEMBL3988442, “University of Dundee, Small-Polar-MMV Screening Library” (2021)

Key:
[1] = biological target: T1, Aspartate--tRNA(Asp/Asn) ligase (Mycobacterium tuberculosis (strain ATCC 25618 / H37Rv)) (UniProt P9WFW3); assay: Assay for Asp RNA synthetase-1 from Mycobacterium tuberculosis; type: functional; parameters: scale not given: direction of the effect not stated beside the values; conditions: 30 µM; note: in the data most compounds retested in dose-response had high values
T1 sequence (whole entry): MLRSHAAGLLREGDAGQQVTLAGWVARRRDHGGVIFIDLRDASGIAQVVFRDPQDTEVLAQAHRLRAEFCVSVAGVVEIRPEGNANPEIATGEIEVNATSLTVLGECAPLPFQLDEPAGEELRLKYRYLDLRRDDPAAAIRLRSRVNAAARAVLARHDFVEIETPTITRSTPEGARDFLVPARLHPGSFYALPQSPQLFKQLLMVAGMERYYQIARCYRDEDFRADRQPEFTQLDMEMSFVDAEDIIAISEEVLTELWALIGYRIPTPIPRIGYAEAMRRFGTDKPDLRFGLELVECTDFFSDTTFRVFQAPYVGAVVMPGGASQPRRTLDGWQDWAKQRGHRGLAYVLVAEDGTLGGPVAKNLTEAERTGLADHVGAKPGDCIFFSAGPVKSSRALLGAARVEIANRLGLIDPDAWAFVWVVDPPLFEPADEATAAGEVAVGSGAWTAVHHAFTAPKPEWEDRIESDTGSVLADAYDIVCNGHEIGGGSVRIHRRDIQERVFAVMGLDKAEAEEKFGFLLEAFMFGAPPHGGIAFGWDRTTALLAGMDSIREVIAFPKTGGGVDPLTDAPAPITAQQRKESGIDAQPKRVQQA

[2] = biological target: Shiga toxin 2 (Escherichia coli O157:H7) (UniProt P09385+P09386); assay: E. coli 0.157:H7 Shiga Toxin SOP - stx2 screening assay; type: functional; parameters: scale not given: direction of the effect not stated beside the values; conditions: 30 µM

Row | SMILES | Percent Effect [1] | Percent Effect [2]
1 | CN(C)S(=O)(=O)c1ccc(CN2CCCC2c2ccc[nH]2)o1 (configuration not stated) | -3.62% | 8.06%
2 | Cc1ccc(CNC2CCN(CCc3ccncc3)CC2)s1 | -2.55% | -53.8%
3 | Cc1ccc(-c2cc(N)c(=O)n(CC(=O)NCC3CCCCC3)n2)s1 | 7.19% | 2.09%
4 | Cc1[nH]c2ccccc2c1-c1ccnc(NC[C@H](O)CO)n1 | 0.691% | -30.4%
5 | FC(F)(F)c1cc(N2CCc3ncnc(NC4CC4)c3CC2)ncn1 | 5.62% | -15.2%
6 | CCOCC1CN(S(C)(=O)=O)Cc2cnn(C)c21 (configuration not stated) | -0.204% | -35.8%
7 | Cc1nc2c(c(C)c1CC(=O)Nc1cccc(C#N)c1)c(=O)[nH]n2C | 4.67% | 5.09%
8 | O=C(c1cc(Cl)c2c(c1)OCO2)N1CCN(c2nccs2)CC1 | -0.23% | -4.3%
9 | CS(=O)(=O)CC(=O)N1C[C@H]2CCC[C@@]2(COCc2ccccn2)C1 | 4.11% | -6.39%
10 | Cc1ccc([C@@H]2CN(S(=O)(=O)c3cccs3)C[C@H]2N(C)C)cc1 | -0.804% | 19.8%
11 | Cc1ccc(CN2CCC[C@]3(C(=O)O)CN(c4ncccn4)C[C@@H]3C2)o1 | 7.77% | -25.5%
12 | CCN1CCC(CNC(=O)C2(c3cccc(C)c3)CC2)C1 (configuration not stated) | 2.87% | 1.34%
13 | O=C1CC(N(C(=O)c2ccc3[nH]c4c(c3c2)CCCC4)C2CC2)C(=O)N1 (configuration not stated) | 1.2% | -28.8%
14 | CC(C)Oc1cccc(C(O)CNC(=O)CCc2ccncc2)c1 (configuration not stated) | -1.28% | -21.1%
15 | Cn1c(Cn2ccnc2)nnc1C1CCN(C(=O)C2(C)CC2)CC1 | -0.661% | -12.1%
16 | CN(Cc1cnn(C)c1)C(=O)NC1CCN(c2ncccn2)CC1 | -1.27% | 10.9%
17 | CCc1nc(C2CCCN(C(=O)CN(C)S(C)(=O)=O)C2)no1 (configuration not stated) | -3.98% | -6.61%
18 | Cn1cc(CNCCn2cccn2)c(-c2cccnc2)n1 | 1.65% | -0.247%
19 | CCc1ccc(S(=O)(=O)Nc2c(C)cccc2C(=O)O)s1 | 0.112% | 25.9%
20 | CCc1nc(C2CCCN2CCc2ccccn2)no1 (configuration not stated) | -4.14% | -69%
21 | CCC1=N[C@@]2(CC[C@@H]3CN(Cc4ccc(Cl)cc4)C[C@@H]32)C(=O)N1C | 3.65% | 3.45%
